Compound activity deposited in PubChem BioAssay by several laboratories.
CYP2C19 activ: human CYP2C19 activators, primary screen, biochemical, luminescence; activation factor at 5 µM; recombinant CYP2C19, luciferin-H EGE luminescence; stronger effect = higher value; 0 = fully inhibited enzyme, 1 = untreated enzyme; 96,000 tested, under 10 active; Cytochrome P450 2C19 (Homo sapiens), P33261;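 active means activation factor of at least 2 at 5 µM in the primary screen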;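 further: 0 = wells with 2.5 mM tranylcypromine and 1 = vehicle-only wells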
CYP2C19 inh: blockers of cytochrome P450 2C19 activity – biochemical, luminescence, ADME assay, primary screen. P33261. CYP2C19 Supersomes, luciferin-H EGE luminescence, 30 min. inhibition, % at 5 µM. 96,000 compounds, 21% hits. AID 778, 2007;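 active means CYP2C19 inhibition above a set limit at 5 µM in the primary screen, cut at about 50% in these data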;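 further: plate controls were negative control wells for no effect and 2.5 mM tranylcypromine positive control for full effect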
PostGolgi yeast: phenotypic screen on post-Golgi transport, primary screen. 98,000 compounds, 0.9% hits. inhibition, % at 10 µM. post-Golgi transport phenotypic cell assay. AID 739, 2007;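 further: yeast cells grown in 1536-well plates; yeast grown about 18 h at 30C before absorbance read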
PostGolgi ctrl: growth inhibition of yeast control strain, primary screen, counter-screen for post-Golgi transport modulator project; inhibition, % at 10 µM; efflux-deficient yeast background strain, growth absorbance A615, 16 h; 98,000 compounds, 5% hits
CYP2C9 inhib: blockers of cytochrome P450 2C9 activity – biochemical, luminescence, ADME assay, primary screen; 96,000 compounds, 20% hits; CYP2C9 Supersomes, luciferin-H conversion; inhibition, % at 5 µM; P11712; AID 777, 2007;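 active means blocking of liver enzyme CYP2C9 beyond about 50% at 5 µM, limit read from the data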
Target sequence (P11712 whole entry, looked up): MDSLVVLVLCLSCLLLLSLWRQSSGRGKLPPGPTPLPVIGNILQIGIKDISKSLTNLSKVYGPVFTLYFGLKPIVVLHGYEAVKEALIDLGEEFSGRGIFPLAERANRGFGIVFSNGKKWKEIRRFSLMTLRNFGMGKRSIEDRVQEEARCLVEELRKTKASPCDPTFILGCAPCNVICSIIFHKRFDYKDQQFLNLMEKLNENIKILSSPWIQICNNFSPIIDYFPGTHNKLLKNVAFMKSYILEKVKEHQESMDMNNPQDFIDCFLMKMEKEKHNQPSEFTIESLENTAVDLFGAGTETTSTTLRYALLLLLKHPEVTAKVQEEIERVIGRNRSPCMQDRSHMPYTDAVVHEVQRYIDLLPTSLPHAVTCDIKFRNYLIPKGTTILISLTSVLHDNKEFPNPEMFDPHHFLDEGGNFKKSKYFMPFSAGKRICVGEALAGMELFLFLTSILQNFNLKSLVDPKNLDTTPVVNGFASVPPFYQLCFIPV
CYP2C9 activ: human CYP2C9 activators, primary screen, biochemical, luminescence; Cytochrome P450 2C9 (Homo sapiens), P11712; recombinant CYP2C9, luciferin-H conversion; stronger effect = higher value; factor 1 = untreated enzyme, 0 = blocked; activation factor at 5 µM; 96,000 compounds, 1.4% hits;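 active means activation factor of 2 or more for CYP2C9 at a 5 µM dose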;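 further: 0 = sulfaphenazole-blocked wells and 1 = vehicle-only wells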
Active calls of the source: *; . = not tested or not shown. In the library only some 32% were active in any assay of this set; here they are far more common. Unless noted, no stated cut-off is given here; in the data, active means inhibition above about 30%; inactive means the rest.

SMILES	CYP2C19 activ	CYP2C19 inh	PostGolgi yeast	PostGolgi ctrl	CYP2C9 inhib	CYP2C9 activ
COc1cc(C(=O)Oc2ccccc2/C=N/NC(=O)c2ccc(C)cc2)cc(OC)c1OC	0.7	33.0	-0.3	-2.1	59.0*	0.4
CCN(CC)C(=O)CSc1nc2ccccc2c(=O)n1CC	0.8	15.3	-6.8	-5.6	30.8	0.7
CCn1c(=O)n(Cc2ccco2)c(=N)c2c3c(sc21)COC(C)(C)C3	0.8	20.2	-0.2	10.9	19.0	0.8
Cc1cc(C)n(-c2nnc(C)c(=O)[nH]2)n1	1.1	-13.6	3.1	2.1	-20.1	1.2
COc1cccc(N2CCN(c3ccc(S(=O)(=O)N4CCCC4)cc3)CC2)c1	0.6	40.6	1.0	1.0	0.9	1
O=C(COc1ccccc1)N1CCN(C(=O)Cc2ccccc2)CC1	1	0.7	-0.3	8.0	-5.9	1.1
Cc1ccc2c(COC(=O)c3n[nH]c4ccccc34)cc(=O)oc2c1	0.9	12.2	-4.8	20.2	56.7*	0.4
CCOC(=O)c1cccc(NC(=O)CSc2nnc(-c3cccnc3)n2CC)c1	0.5	52.9*	-5.4	4.9	63.7*	0.4
CCCNC(=O)C1CN(S(=O)(=O)c2ccccc2)CCN1S(=O)(=O)c1ccccc1 (configuration not stated)	0.9	8.4	-2.6	8.1	0.6	1
CCCn1c(SCc2ccon2)nc2ccccc2c1=O	0.1	85.1*	3.3	10.1	83.3*	0.2
O=C(COc1cc(O)c2c(=O)cc(-c3ccccc3)oc2c1)c1ccccc1	0.7	31.7	5.5	25.3	59.1*	0.4
Cc1ccc(C(=O)N2CCN(C(=O)CN3CCCC3)C2)cc1	0.8	16.4	-3.2	-3.5	13.7	0.9
N#Cc1c2ncn(CC(=O)c3ccc(Br)cc3)c(=O)c2c2n1CCC2	0.7	34.4	-1.6	-0.3	-11.7	1.1
Clc1ccc(CSC2=NCCCN2)cc1Cl	0.9	9.5	4.3	-10.2	-5.1	1.1
COCCOC(=O)C1=C(C)NC2=C(C(=O)CC(C)(C)C2)C1c1ccc(N(C)C)cc1 (configuration not stated)	0.8	18.2	1.5	-10.4	18.8	0.8
NC(=O)c1ccc(NC(=O)c2ccc(CN3CCOCC3)cc2)cc1	1	-0.5	-2.7	10.1	2.1	1
CC(NC(=O)COC(=O)CCNC(=O)c1ccco1)C12CC3CC(CC(C3)C1)C2 (configuration not stated)	0.5	51.2*	-11.0	6.8	55.6*	0.4
Cn1c(C(=O)OC(C(=O)NC2CCCCC2)c2ccncc2)cc2sccc21 (configuration not stated)	0	98.1*	-2.5	1.4	90.6*	0.1
CCOC(=O)[C@@H]1CCNC[C@@H]1c1ccccc1	1	-4.1	1.8	8.5	2.2	1
O=C(Nc1nc(-c2ccco2)c(-c2ccco2)s1)C1CC(=O)N(c2ccc3c(c2)OCCO3)C1 (configuration not stated)	0.3	71.1*	12.0	11.7	93.7*	0.1
O=C(COc1ccc(Cl)cc1)N1CCN(S(=O)(=O)c2ccccc2)CC1	0.5	54.8*	-4.5	4.8	23.5	0.8
CCOC(=O)c1c(C)c(C(=O)NCCCOC(C)C)c(C)n1C	0.6	39.9	-7.2	16.1	-48.5	1.5
CCCCC(CC)CNC(=O)c1[nH]c(C)c(C(C)=O)c1C (configuration not stated)	0.4	63.1*	19.5	8.3	75.1*	0.2
c1ccc2c(-c3nnc(SCc4cn5ccccc5n4)o3)c[nH]c2c1	0.3	66.7*	-3.1	7.7	60.7*	0.4
Cc1cc(NC(=O)CSc2nc(CC(C)(C)C)nc3c2c(=O)n(C)c(=O)n3C)no1	1	1.3	8.0	3.9	63.0*	0.4
SMILES	CYP2C19 activ	CYP2C19 inh	PostGolgi yeast	PostGolgi ctrl	CYP2C9 inhib	CYP2C9 activ
Cc1ccc(OCCNS(=O)(=O)c2ccc(N3CCCC3=O)cc2)cc1C	0.7	30.3	2.4	14.8	39.8	0.6
CCN(CC)c1ccc(/C=C(/C#N)c2nc3ccc(C)cc3[nH]2)c(OC(C)C)c1	0.4	60.4*	-7.0	17.4	71.5*	0.3
CCN(CC)c1ccc(-c2nnc(SCC(=O)Nc3ccccc3C#N)n2-c2ccccc2)cc1	0.5	51.8*	-4.7	6.9	74.1*	0.3
C#CC1(O)CC(C)NCC1(C)CCC#N (configuration not stated)	1.1	-8.2	0.5	2.2	-1.4	1
CCc1ccccc1N1CC(C(=O)O)CC1=O (configuration not stated)	1.1	-12.9	1.2	26.0	-17.7	1.2
CC(/C=C/C=C/c1ccccc1)=N/NC(=O)CNc1ccc(C)cc1	1.1	-8.0	-1.1	11.3	2.7	1
CC1(C)Cc2c(C#N)c(N3CCCC3)nc(-c3ccco3)c2CO1	0.5	50.6*	0.2	22.2	90.6*	0.1
Cc1cc(C)n(C(=O)CCCCCCCCC(=O)n2nc(C)cc2C)n1	0.3	70.9*	-10.2	5.5	58.4*	0.4
CCOC(=O)c1sc(NC(=O)CSc2nc3c(cc2C#N)CCCCCC3)c(C#N)c1C	0.8	16.5	-1.5	-0.1	68.2*	0.3
Cc1ccc(Cn2c(SCC(C)C)nc3c2c(=O)n(C)c(=O)n3C)cc1	0.7	26.7	34.5*	29.5	5.1	0.9
O=C(c1ccccc1Cl)N1CCN(c2ccccn2)CC1	0.2	81.7*	2.2	1.2	77.5*	0.2
CCCNC(=O)CS(=O)Cc1nc(-c2ccccc2C)oc1C (configuration not stated)	0.9	7.7	0.7	1.0	0.2	1
Cc1ccccc1C(=O)NC(=S)Nc1ccccc1C(F)(F)F	0.9	7.9	-11.2	6.9	-8.4	1.1
Cc1cc(C)c(C)c(OCC(=O)NCC2CCCO2)c1 (configuration not stated)	0.4	62.7*	4.5	4.1	-57.2	1.6
Cc1cc(NC(=O)CSc2nc3cc4c(cc3c(=O)n2CCc2ccccc2)OCO4)no1	0.4	58.8*	3.5	8.0	45.7	0.5
Cc1noc(C)c1COc1cccc(C(=O)N2CCN(C/C=C/c3ccccc3)CC2)c1	0.1	89.7*	-1.9	2.1	87.5*	0.1
CCc1nnc(SCc2cn3c(C)cc(C)nc3n2)n1N	1.2	-19.8	11.9	-0.3	-25.9	1.3
CCSc1ccccc1C(=O)N1CCN(c2ccccc2F)CC1	0.5	53.6*	6.1	2.8	57.8*	0.4
